PubChem BioAssay (NCI)
About 83,000 compounds went through this panel and 20% of them were active in at least one assay; those are over-represented in the sample as a whole.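 Growth was measured after 48 h exposure to one concentration of compound in 96-well plates. Values under 10 count as active.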 Unmarked numbers belong to inactive results. The source made the active and inactive calls.

These compounds were tested on DU-145 prostate (assay: NCI-60 one-dose screen, 48 h (100 = growth as untreated, 0 = no growth, -100 = all killed)). Conditions: 10 µM unless noted.
For C=C1C(=O)O[C@H]2[C@H]1CC/C(COC(=O)NCCc1c[nH]c3ccccc13)=C\CC[C@@]1(C)O[C@@H]21, the growth was 11.7%.
In the case of C/C(=N\Nc1cc(C)c2ccccc2n1)c1ccccn1, the growth is reported as 18.3%.
COC(=O)CNc1nc(N(C)O)nc(N(C)O)n1 showed a growth of 34.7%.
Work on Cc1ccc(-c2nc([P+](c3ccccc3)(c3ccccc3)c3ccccc3)c(N3C[C@H]4C[C@H](C3)c3cccc(=O)n3C4)o2)cc1 yielded a growth of 98.3%.
In the case of COC(=O)[C@]12CC[C@@H](C)[C@H](C)[C@@H]1C1=CC[C@@H]3[C@@]4(C)CC(=O)[C@H](OC(=O)c5ccco5)[C@@]5(C)COC(=C45)C[C@@]3(C)[C@]1(C)CC2, the growth is reported as 37.9%.
In the case of COc1ccc(/C=C/C(=O)NCC(C)O)cc1 (stereo not drawn), the growth is reported as 103%.
Compound Cc1nn(-c2ccc(Cl)cc2)c(=O)n1CCn1cnc2ccccc21 has a growth of 114%.
For CN1CCN(CCOc2ccc(-c3cnc4c(-c5ccccc5F)cnn4c3)cc2)CC1, the growth was 60.9%.
Work on O=C(NO)c1ccc(Cn2c(=O)n(-c3ccccc3)c(=O)c3ccccc32)cc1 yielded a growth of 21.9%.
In the case of COc1cccc2c1C(=O)c1c(O)c3c(c(O)c1C2=O)C[C@@](O)(C(=O)CO)C[C@@H]3OC1C[C@H](N)[C@H](O)[C@H](C)O1 (stereo partly drawn), the growth is reported as 3.11% (active).
With CCC(CC)C(=O)OC(C)COc1ccc(C(C)(C)C)cc1 (stereo not drawn) the growth was 106%.
Compound Nc1ccc(Cl)cn1 has a growth of 106%.
Compound CN1CCN(CCOc2ccc(-c3cnc4c(-c5cccc(F)c5)cnn4c3)cc2)CC1 has a growth of 71.8%.
Work on CCCC1CCCCN1C(=O)OCC(C)C (stereo not drawn) yielded a growth of 104%.
O=S(=O)(NCCNc1cc(-c2cn(-c3ccccc3)nc2-c2cccc(O)c2)ccn1)c1cccc(F)c1 was tested, and the growth was 63.5%.
In the case of Cc1cccc(C)c1NC(=O)CSC(=S)N1CCCCC1, the growth is reported as 108%.
O=C(/C=C/c1cccc(O)c1)c1ccccc1O was tested, and the growth was 83.2%.
For O=C(NO)c1ccc(Cn2c(=O)n(CCc3ccc(O)cc3)c(=O)c3ccccc32)cc1, the growth was 42.1%.
COc1ccc(O)c(-c2cc(-c3ccc(Cl)cc3)c(C#N)c(=O)[nH]2)c1 showed a growth of 102%.
For CCC(=O)c1c(C)[nH]c(C)c1C, the growth was 0.904% (active).
For COc1cc(-c2cc3ncccc3c3nc(OCCN(C)C)c4cccnc4c23)cc(OC)c1OC, the growth was 1.52% (active).
Work on O=C(/C=C/c1cccc2ccccc12)Nc1ncc(Cc2ccccc2)s1 yielded a growth of 21.2%.
In the case of CC(C)/C=C/CC[C@](C)(O)[C@H]1CC[C@]2(C)[C@@H]1CC[C@@H]1[C@@]3(C)C/C(=C/c4cccc(C(F)(F)F)c4)C(=O)C(C)(C)[C@@H]3CC[C@]12C, the growth is reported as 96.8%.
O=C(NCN1C(=O)c2cccc3cccc(c23)C1=O)N1CCC(Cc2ccccc2)CC1 gave a growth of 106%.
COc1cnc2c(c1)C(=O)c1c-2n(CCCNCCN2CCOCC2)c(=O)c2cc([N+](=O)[O-])ccc12 was tested, and the growth was 2.63% (active).
CCCCCCCC(=O)SCC/C=C/[C@@H]1CC(=O)NCc2cccc(n2)CN(Cc2ccc3ccccc3c2)CC(=O)N[C@@H](C(C)C)C(=O)O1 was tested, and the growth was 51.4%.
With Fc1ccc2nc(-c3cc(-c4ccc5c(c4)OCO5)n[nH]3)[nH]c2c1 the growth was 78.3%.
Work on Cn1cc(-c2nc(-c3cn(C)c4ncccc34)cs2)c2cc(F)ccc21 yielded a growth of 57.4%.
NCCn1cc(-c2nc(-c3c[nH]c4ncccc34)cs2)c2ccccc21 was tested, and the growth was 99.5%.
COc1ccc(-c2cc(-c3c(C)oc4cc5occc5c(OC)c4c3=O)nc(N)c2C#N)cc1OC gave a growth of 81.9%.
In the case of CN(C)c1ccc(N)c2ccccc12, the growth is reported as -96.4% (active).
CN(C)CCCCC(C(=O)CBr)(c1ccccc1)c1ccccc1 showed a growth of 31%.
O=C1Nc2ccccc2/C1=C/c1cn(CCCn2c3ccccc3c(=O)c3ccccc32)c2ccccc12 was tested, and the growth was 102%.
Compound C=C(C)[C@@H]1CC[C@]2(C=NCCCNCCCCNCCCN)CC[C@]3(C)[C@H](CC[C@@H]4[C@@]5(C)CCCNC(C)(C)[C@@H]5CC[C@]43C)[C@@H]12 has a growth of 101%.
CCCCn1c(-c2ccc(O)cc2)cn2c3c(=O)[nH]c(=O)n(C)c3nc12 showed a growth of 101%.
Work on Cc1nn(-c2ccc(Br)cc2)c2nc3[nH]c(=O)[nH]c(=O)c3nc12 yielded a growth of 114%.
Cc1cc2nc3c4cc(N)ccc4n(CCN(C)C)c3nc2cc1C was tested, and the growth was 12.6%.
For COc1ccc(-c2nc3c(c(C)nn3-c3ccc(F)cc3)c(=O)[nH]2)cc1, the growth was 85%.
